# Screening data from PubChem.
# The list is not random: actives were taken first. Their share in the collection is about 8%.
# MCF10A rereplic – DNA re-replication induction in MCF 10a cells. AID 624296. 2.9% of 350,000 active. Potency, µM (doses to about 46.1 µM), without a hit: at the top dose activity, positive = re-replication, most hits filed as activators. MCF 10A DNA re-replication, Hoechst nuclear intensity, 48 h; also: % of control where 0% means no effect; nearly all actives have a fitted effect of over 50% in size
# HT1080 IDH1KD tx – HT-1080 IDH1 knockdown cell toxicity (counter line) | HT-1080 IDH1 knockdown viability, ATP luminescence, 48 h | Potency, µM (top dose mostly 46.1 µM), for the others: at the top dose activity, negative = toxicity, hits mostly cytotoxic | 2% of 360,000 active | AID 686971;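 also: 0% = DMSO wells and -100% = cell-free medium wells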
#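 Cytotoxicity counter-line: IDH1KD HT-1080, 48 h, CellTiter-Glo. Curves classed by r2, magnitude and activity.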
# SW480 rereplic – inducers of DNA re-replication in SW480 colon cancer cells. SW480 DNA re-replication, Hoechst DNA content imaging, 48 h. Potency, µM (doses to about 46.1 µM), for the others: at the top dose re-replication activation, most hits filed as activators. 1.8% of 340,000 active; also: % of control where 0% means no effect; nearly all actives have a fitted effect of over 55% in size
#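 Quantitative HTS format with DMSO vehicle controls; 48 hr drug incubation at 37 C, then 40 min Hoechst staining and scanning imager measurement at 405 nm excitation.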
# KB-V1 cytotox – KB-V1 MDR subline cytotoxicity | Potency, µM (doses to about 46.1 µM), actives largely listed as cytotoxic | KB-V1 MDR cells viability, CellTiter-Glo, 72 h | 3.4% of 400,000 active | AID 1347076; also: % is scaled to controls: 0 for no effect and ±100 for the full control effect; nearly all actives have a fitted effect of over 60% in size
#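 qHTS viability screen in drug-selected KB-V1 MDR cells: 72 h compound treatment at 37 degrees C, ATP luminescence end point.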
# HT1080-NT tox – kills 2HG-producing HT-1080-NT fibrosarcoma cells. HT-1080-NT fibrosarcoma viability, CellTiter-Glo ATP luminescence, 48 h. Potency, µM (highest dose often 46.1 µM), inactives show at the top dose activity, negative = less viability, most hits filed as cytotoxic. 1.6% of 360,000 active. AID 686970;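 also: NT is the 2HG producing partner of a matched IDH1 knockdown line; 0% = DMSO-treated cells and -100% = media-only wells without cells; nearly all actives have a fitted effect of over 55% in size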
#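 Compounds were tested in concentration-response format on HT-1080-NT cells for 48 hours at 37 degrees C. Cell viability came from CellTiter-Glo luminescence; curves were classified by r2, response magnitude and activity.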
# KB-3-1 tox – kills parental KB-3-1 adenocarcinoma cells | AID 1347075 | KB-3-1 viability, CellTiter-Glo ATP luminescence, 72 h | Potency, µM (doses to about 46.1 µM), actives largely listed as cytotoxic | 1.4% of 400,000 active; also: % is scaled to controls: 0 for no effect and ±100 for the full control effect; nearly all actives have a fitted effect of over 60% in size
#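 Here the drug-naive KB-3-1 line serves as comparator for MDR sub-line selectivity; cells received compound titrations, 72 h at 37 °C, then CellTiter-Glo readout.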
# The depositor's hits bear a star; i = inactive; ? = inconclusive; / = no result shown; [ ] = remark or other dose. Calls follow the shape of the dose curve; as a rule, active = well fitted curve in the direction sought with a large enough effect; inconclusive = small, poorly fitted or top-dose-only effect, or another doubt; inactive = no such curve, though single readings can be large; an effect the other way counts as inactive or inconclusive. Potency is read from the fitted curve at half-maximal effect.
SMILES,MCF10A rereplic,HT1080 IDH1KD tx,SW480 rereplic,KB-V1 cytotox,HT1080-NT tox,KB-3-1 tox
O=C(CN1C(=O)C2(SCC(=O)N2c2ccc(F)c(F)c2)c2ccccc21)Nc1ccccc1F (stereo not given),/,/,/,i,/,i
Cc1occc1-c1nnc(SCC(=O)Nc2nc(C(C)(C)C)cs2)o1,15µM*,?,?,?,?,i
Cc1cc(C)n(-c2nc(NCCCN(C)C)c3c4c(sc3n2)COC(C)(C)C4)n1,2%,-25%,-6%[9.22 µM],i,-14%,i
COc1cc2c(cc1NC(=O)c1ccccc1-c1ccccc1C(=O)O)-c1ccccc1C2,/,-19%,/,i,-12%,i
O=C(c1cccc(Cl)c1)n1nc(-c2cccnc2)nc1NCc1ccccc1,/,/,/,i,/,i
N=c1c2c(-c3ccccc3)c(-c3ccccc3)n(Cc3ccccc3)c2ncn1CCO,?,?,?,18µM*,-22%,i
CCN(CC)S(=O)(=O)c1cccc(C(=O)Nc2cccnc2)c1,-3%,6%,-4%,21µM*,5%,i
C=CCc1c(C)nc(SC)nc1Nc1ccccc1,5%,-4%,1%,?,-3%,i
COc1cccc(CN2C(=O)C3(SCC(=O)N3c3ccc(C)c(Cl)c3)c3ccccc32)c1 (stereo not given),/,/,/,13µM*,/,13µM*
COc1ccc(-n2c(SCC(=O)Nc3cc(C)on3)nc3c(c2=O)SCC3)cc1,0%,-1%,-14%,i,17%,i
COc1cc2oc(=O)cc(-c3ccc(-c4ccc(OC(F)(F)F)cc4)cc3)c2c(OC)c1OC,?,12%,-60%,i,16%,i
COc1cc2nc(NC(=O)c3ccc(S(=O)(=O)N4CCCC4)cc3)sc2cc1OC,/,/,/,i,/,i
Cc1ccc(C2=NOC(=O)/C2=C\C=C\c2ccccc2)cc1,5.2µM*,13µM*,?,?,9.2µM*,?
CC/C(=C\c1ccccc1)c1cccc2oc3ccccc3c12,/,/,/,i,/,i
COCCCn1c(SCCc2ccccc2)nc2cc(OC)c(OC)cc2c1=N,7.3µM*,-23%,-14%,i,?,i
CN(C)CC1CCCCC1C1(O)c2ccccc2CSc2sccc21 (stereo not given),0%,18µM*,?,i,18µM*,i
Cc1ccc(NC(=S)N2CCN(CCN3C(=O)c4cccc5cccc(c45)C3=O)CC2)cc1,-1%,-3%,-2%,15µM*,-19%,i
Cc1ccc(C(=O)CSc2nnc3c4ccccc4nc(C(C)(C)C)n23)cc1,6.5µM*,0%,13µM*,?,23%,23µM*
Cc1c(C(=O)OC/C(O)=C(\C#N)c2nc3ccccc3[nH]2)oc2ccc(Br)cc12,10%,0%,2%,i,0%,i
C=CCc1c(C)nc(SC)nc1Nc1ccc(C(=O)O)cc1,?,?,-17%,21µM*,3%,?
O=S(=O)(CC(CN1CCCCC1)N1CCCCC1)c1ccc2ccccc2c1 (stereo not given),?,?,?,?,?,6.5µM*
CCc1cccc(CC)c1NC(=O)CSc1nc2ccc(N3C(=O)C4C(C3=O)[C@H]3C=C[C@@H]4C3)cc2s1 (stereo not given in full),8%,26µM*,2%,i,2%,i
O=C(CSc1ccc(-c2cccnc2)nn1)Nc1ccc(F)c(F)c1,16%,-2%,0%,9.2µM*,?,i
CN1CCN(C(=O)c2cc3nc(-c4ccccc4)cc(-c4ccccc4)n3n2)CC1,13µM*,?,?,i,15µM*,i
Cc1ccc(-c2cc(C(=O)Nc3nccs3)c3ccccc3n2)o1,?,6%,?,7.3µM*,7%,i
SMILES,MCF10A rereplic,HT1080 IDH1KD tx,SW480 rereplic,KB-V1 cytotox,HT1080-NT tox,KB-3-1 tox
CCOc1ccc(/C=C(\C#N)C(=O)Nc2sc3c(c2C(=O)OC)CCC3)cc1OC,/,/,/,i,/,i
O=C(NCCN1CCN(c2ccccc2)CC1)Nc1cccc(Cl)c1,?,18µM*,37%,i,21µM*,i
COc1ccc(-n2nc3c(N4CCC(C(=O)NCc5cccc(F)c5)CC4)nnc(C)c3c2C)cc1,/,/,/,i,/,i
CSCCC(NS(=O)(=O)c1cccc(C(F)(F)F)c1)C(=O)N1CCN(C(=O)c2ccco2)CC1 (stereo not given),-7%,-3%,-9%,i,-2%,i
COc1ccc(CCn2c3c(c(=O)[nH]c2=O)C(NC(=O)c2ccccc2)(C(F)(F)F)C(=O)N3)cc1OC (stereo not given),/,/,/,?,/,i
CCOC(=O)N1CCN(C(=O)c2ccc3c(=O)n(-c4ccccc4F)c(=S)[nH]c3c2)CC1,1%,-5%,-7%,i,-1%,i
CC(CCc1ccc(O)cc1)NCCC(c1ccccc1)c1ccccc1 (stereo not given),8%,21µM*,?,?,21µM*,?
COc1cccc(OC)c1OCCCc1c(C)n[nH]c1C,0%,1%,-5%,18µM*,2%,i
Cc1cc(N2CCN(C(=O)c3ccco3)CC2)n2nc(C)c(-c3ccccc3)c2n1,3%,1%,8%,3.7µM*,-7%,?
CCOC(=O)c1sc(NC(=O)CSc2nnnn2-c2ccccc2)c(C(=O)OCC)c1C,1%,-1%,-18%,i,-2%,i
Cc1ccccc1CSc1nnc(-c2ccco2)n1Cc1ccco1,?,-5%,-1%,i,6%,i
O=C(O)CSc1nnc(-c2cccs2)n1-c1ccc(Cl)cc1,-3%,19%,4%,i,16%,i
COc1ccc(-c2ccc(-c3nnn(CC(=O)N4CCOCC4)n3)cc2)cc1,11%,-2%,14%,?,-5%,i
Cc1ccc(C(=O)Nc2nc(-c3ccccn3)cs2)o1,1%,?,14%,i,-17%,?
Cc1ccc(S(=O)(=O)CC2CSc3nc4ccccc4n32)cc1 (stereo not given),0%,?,-9%,0.52µM*,-7%,0.73µM*
Cc1ccc(NC(=O)c2sc(Cl)nc2-c2ccccc2)cc1,?,-13%,0%,i,-2%,?
COc1ccc(CCNC(=O)c2cc3c(=O)n4cccc(C)c4nc3n(CC3CCCO3)c2=N)cc1 (stereo not given),9.2µM*,0%,8.2µM*,i,-3%,i
CCOC(=O)CN1C(=O)N[C@@H](c2ccc(Br)cc2)C(C(=O)OC)=C1C,2%,-4%,-19%,i,-3%,i
CC1(C(=O)Nc2ccc(Cl)c(C(F)(F)F)c2)Cc2c(-c3ccc(C(N)=O)cc3)ccnc2O1 (stereo not given),/,16µM*,/,?,16µM*,?
Cc1nc(Oc2ccccc2C)c2oc3ccccc3c2n1,/,/,/,i,/,i
